Rows were chosen to be rich in hits. Some 1.8% of all compounds tested hit in one or more screens of this group.
VDR inh: Inhibitors of the vitamin D receptor (VDR): qHTS. Vitamin D3 receptor (Homo sapiens), P11473. VDR-SRC2-3 peptide fluorescence polarization, 2 h. Potency, µM, inactives show max response, negative = inhibition, actives largely listed as inhibitors. actives 0.93% (n = 400,000)
Target sequence (P11473 whole entry, looked up): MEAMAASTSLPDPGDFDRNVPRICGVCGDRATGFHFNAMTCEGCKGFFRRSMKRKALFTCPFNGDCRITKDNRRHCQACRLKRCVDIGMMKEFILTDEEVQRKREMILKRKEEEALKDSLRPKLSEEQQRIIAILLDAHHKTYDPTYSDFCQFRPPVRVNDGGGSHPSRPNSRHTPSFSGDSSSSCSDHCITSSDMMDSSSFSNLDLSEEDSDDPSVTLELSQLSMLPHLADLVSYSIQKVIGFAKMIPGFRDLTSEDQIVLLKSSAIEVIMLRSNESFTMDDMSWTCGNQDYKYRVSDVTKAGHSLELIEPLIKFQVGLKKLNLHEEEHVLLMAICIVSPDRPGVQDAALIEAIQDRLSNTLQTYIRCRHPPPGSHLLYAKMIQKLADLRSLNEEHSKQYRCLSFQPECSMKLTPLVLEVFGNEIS
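Fluorescence polarization assay measuring small-molecule disruption of VDR binding to the coregulator peptide SRC2-3. Compounds were pin-transferred (23 nl) into the reagent mix and incubated 2 h at room temperature before reading.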
TrxR1 substrate: qHTS Assay for Substrates of Mammalian Selenoprotein Thioredoxin Reductase 1 (TrxR1): qHTS; purified TrxR1 substrate turnover, NADPH consumption readout; Potency, µM (highest dose often 114 µM), without a hit: top-dose activity change, negative = substrate turnover; Thioredoxin reductase 1, cytoplasmic (Rattus norvegicus), O89049; actives 0.01% (n = 390,000); further: nearly all actives have a fitted effect of over 50% in size
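Rat TrxR1, dispensed at 90 nM, was prereduced with 400 uM NADPH (final) for 5 min at ~22 deg C, then incubated with compound 15 min before 400 uM selenite. A first-read NADPH fluorescence drop versus no-compound background flagged substrates.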
TrxR1 inh: qHTS Assay for Inhibitors of Mammalian Selenoprotein Thioredoxin Reductase 1 (TrxR1): qHTS; recombinant rTrxR1, NADPH fluorescence consumption, selenite substrate; Thioredoxin reductase 1, cytoplasmic (Rattus norvegicus), O89049; actives 1% (n = 390,000); Potency, µM (doses to about 114 µM), for the others: at the top dose activity change, negative = inhibition, most hits filed as inhibitors; AID 588453, 2011; further: nearly all actives have a fitted effect of over 65% in size
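Rat TrxR1 (90 nM in the dispensed reagent) was pre-reduced with 400 uM NADPH for 5 min at room temperature, then incubated with compound for 15 min. After 400 uM selenite was added, NADPH fluorescence (Ex 340/Em 450 nm) was followed for 8 min.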
GCN5L2 inh: qHTS Assay for Inhibitors of GCN5L2; Histone acetyltransferase KAT2A (Homo sapiens), Q92830; GCN5L2 HAT assay, ThioGlo1 CoA-SH fluorescence; Potency, µM (titrated, usually from 58.9 µM), for inactives: at the highest dose activity change, negative = inhibition, actives largely listed as inhibitors; actives 0.21% (n = 390,000); AID 504327, 2011
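Free CoA generated was detected with ThioGlo1 (50uM) fluorescence at Ex340nm/Em540nm, read immediately and after 20 min at room temperature. Enzyme, 20 nM in HEPES pH 7.5 buffer, saw compounds 15 min before adding 75uM H3(1-25) peptide and 70uM acetyl-CoA.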
The depositor's hits bear a star; u = inconclusive; x = no result given; ! = not confirmed by another sample; [ ] = dose if it differs, or a comment. The call rests on the fitted dose curve; in most records, active means well fitted curve in the direction sought with a large enough effect; inconclusive means small, poorly fitted or top-dose-only effect, or another doubt; inactive means no such curve, though single readings can be large; an effect the other way counts as inactive or inconclusive. On the % scale 0 is the no-effect control and ±100 the full control effect; potency means the concentration at half of the fitted maximal effect.

SMILES	VDR inh	TrxR1 substrate	TrxR1 inh	GCN5L2 inh
O=C(CCN1CCCCCC1)Nc1ccc2c(c1)OCCO2	-13%	8%[57.1 µM]	-8%[57.1 µM]	-3%
Cc1ccc(-c2nc3ncccn3c2Nc2ccc3c(c2)OCCO3)o1	-5%	1%	40µM*	-1%
Cc1noc(C)c1C(=O)OCC(=O)Nc1c(F)cccc1F	50µM*	-13%	13%[57.1 µM]	-1%
Cc1ccc(CNC(=O)c2cc(S(=O)(=O)N3CCCCC3)cn2C)cc1	5%	2%[57.1 µM]	19%[57.1 µM]	-5%
C[C@H]1CN([C@@H](C)CO)C(=O)c2cc(NS(=O)(=O)c3ccc(Cl)cc3)ccc2O[C@@H]1CN(C)CC1CCCCC1	89µM*	-4%	7%	-2%
Cc1cc(C)nc(SCC(=O)NC(=O)c2ccccc2O)n1	u	-4%[57.1 µM]	13µM*	-4%
CN1CCN(CC(O)COCCOc2ccc(Br)cc2)CC1 (configuration not stated)	25µM*	-3%	1%	-4%
N#CC1=C2SCN(Cc3ccco3)CN2C(=O)CC1c1ccccc1F (configuration not stated)	32µM*	6%[57.1 µM]	u	-13%
COc1ccc(C)cc1NC(C)C(=O)c1c[nH]c2ccccc12 (configuration not stated)	x	-2%	11%	x
O=C(C[N+]1(CCO)CCOCC1)c1cccs1	x	-2%	-7%	x
O=Cc1[nH]c2ccccc2c1N(C(=O)CCl)c1ccccc1	u	6%[57.1 µM]	3.5µM*	-5%
Brc1ccc(-c2nc3ncccn3c2Nc2ccc3c(c2)OCCO3)o1	0%	8%[57.1 µM]	0%[57.1 µM]	-5%
O=C(O)CCCN1C(=O)/C(=C\c2ccco2)SC1=S	-9%	7%[57.1 µM]	22µM*	-9%
O=c1c2ccccc2sn1-c1ccc(S(=O)(=O)N2CCCC2)cc1	u	3%	50%	0.5µM*
C/C(=N/NS(=O)(=O)c1ccc(C(C)C)cc1)c1ccncc1	-6%	1%	14%	-4%
CC(C)CCNC(=O)CSc1nc2ccccc2nc1Cc1ccccc1	16%	-2%[57.1 µM]	16%[57.1 µM]	-1%
Cc1cc[n+](CC(=O)c2ccc(F)cc2)cc1	x	5%	9%	x
CCCCCCCCCCCCCCCC(=O)OC[C@H](COP(=O)([O-])OCC[N+](C)(C)C)OC(=O)CCCCCCCCCCCCCCC	x	x	x	2%
COc1ccc(-n2c(=O)c(-c3ccccc3)nc3cnc(N4CCOCC4)nc32)cc1	u	x	x	-11%
CCOC(=O)Cc1csc(NC(=O)NC2(C(F)(F)F)Oc3ccccc3O2)n1	u	-5%	11µM*	-4%
CCOC(=O)C(=Cc1cc(=O)c(OC)co1)C(=O)OCC	40µM*	2%	3.5µM*	-1%
CCOc1cccc2cc(-c3nnc(NCc4ccco4)s3)c(=O)oc12	u	12%[57.1 µM]	7.9µM*	-2%
CCCCC(CC)CNC(=O)CCCc1nnc2n(CCC)c(=O)c3sccc3n12 (configuration not stated)	-8%	10%	28%	1%
COC(=O)c1ccc(N2NC(=O)/C(=C/c3cc(OC)c(OC)c(OC)c3)C2=O)cc1	71µM*	-11%	u	0%
Oc1c(C(Nc2cccnc2)c2ccc(C(F)(F)F)cc2)ccc2cccnc12 (configuration not stated)	x	-6%	u	x
SMILES	VDR inh	TrxR1 substrate	TrxR1 inh	GCN5L2 inh
CCOc1cc(/C=C\[N+](=O)[O-])ccc1OCC(=O)Nc1ccccc1C	4.5µM*	0%[57.1 µM]	u	-2%
N#CC1=C2SCN(c3ccc(F)cc3)CN2C(=O)CC1c1cccc(F)c1 (configuration not stated)	u	6%[57.1 µM]	-16%[57.1 µM]	-19%
Cc1cc(=O)n(Cc2ccc(Br)cc2F)c2c1c(C)nn2-c1ccccc1	3%	9%[57.1 µM]	23%[57.1 µM]	-1%
CS(=O)(=O)c1ccc(/C=C2\C=Cc3ccccc32)cc1	x	-10%	-27%	x
CNc1ncnc(Sc2nc(N)nc3nc[nH]c23)c1[N+](=O)[O-]	-5%	13%[57.1 µM]	1.3µM*	x
CNc1cc(C(=O)O)nc2ccccc12	x	-6%	u	x
Cc1nnc(SCC2=C(C(=O)O)N3C(=O)C(NC(=O)Cn4nc(C(F)F)cc4C)C3SC2)s1 (configuration not stated)	-36%	-6%	45µM*	-9%
CCCc1cc(=O)oc2cc(C)cc(OCC(=O)Nc3ccccn3)c12	-1%	17%	27%	-11%
Cc1cc(C(=O)COC(=O)c2cc(O)c3ccccc3c2O)c(C)n1CC1CCCO1 (configuration not stated)	71µM*	13%[57.1 µM]	-66%	-8%
CCCCn1c(SCC(=O)N2CCCC2)nnc1-c1ccccc1	-5%	-19%	89µM*	4%
CC(=O)N(O)c1ccc(/C=C2\C=Cc3ccccc32)cc1	x	-5%	-6%	x
O=c1oc2ccccc2c(Cl)c1CN1CCCCC1	4%	6%	3.2µM*	-1%
Cc1ccc(NC(=O)c2ccc(-n3nncc3-c3ccccc3)cc2)cc1	-3%	-5%	-5%	x
S=C1NC2=C(CCC/C2=C\c2ccccc2)C(c2ccccc2)N1 (configuration not stated)	89µM*	1%[57.1 µM]	-4%[11.4 µM]	1%
CC1CCN(C(=O)COC(=O)/C=C/c2ccco2)CC1	u	11%	8.9µM*	-3%
O=C(c1cc(-c2ccco2)nn1-c1cccc(Cl)c1)N1CCCCC1	u	11%	14µM*	-15%
NCCCN(Cc1ccc(Cl)cc1)c1ccc(Br)cn1	-20%	6%	-3%	x
CS(=O)(=O)c1ccccc1NC(=O)COc1ccccc1C(=O)Nc1ccccc1	x	-15%	-14%	x
Cc1noc(C)c1-c1ccc2ncnc(N3CCN(C)CC3)c2c1	u	x	x	-18%
COCCn1c(SCC(=O)c2ccc3c(c2)OCCO3)nnc1-c1ccoc1C	-16%	-5%	45µM*	-7%
O=C(CCl)Nc1cccc(-c2cnc3ccccc3n2)c1	-22%	-1%	20µM*	0%
Cc1cc(C)c2c(=O)n(CC(=O)NCCCN3CCOCC3)sc2n1	u	-7%	-31%	18µM*
O=C(CSCC(=O)OCn1nnc2ccccc2c1=O)Nc1ccc(Cl)cc1	-13%	1%	18µM*	-3%
CCOc1ccc(CN2CCNC(=O)C2CC(=O)NCc2cc(C)n(C)n2)cc1 (configuration not stated)	-4%	1%	u	-2%
CC(C)N(Cc1ccccc1)S(=O)(=O)c1ccc(-c2cc(C(F)(F)F)on2)s1	10%	-7%[57.1 µM]	11%[57.1 µM]	-23%
SMILES	VDR inh	TrxR1 substrate	TrxR1 inh	GCN5L2 inh
CCC(COC)Oc1cc(NCc2ccccc2)c2ncn(C(C)C)c2c1 (configuration not stated)	22µM*	-19%	u	0%
COc1ccccc1C(OC(=O)c1cccs1)C(=O)NCc1ccco1 (configuration not stated)	u	4%	16µM*	-1%
C=C1C(=O)OC2C=C(C)CCC=C(C)CCC12 (configuration not stated)	40µM*	x	x	-21%
CCc1cccc2c(C(=O)CCl)c[nH]c12	9%	2%	-17%	4%
CSCCC(NC(C)=O)C(=O)Oc1ccc2c3c(c(=O)oc2c1)CCCC3 (configuration not stated)	4%	583%	50µM*	u
CCc1cccc(C)c1NC(=O)c1ccccc1	13%	-2%[57.1 µM]	0%[57.1 µM]	-2%

High-throughput results as filed in PubChem BioAssay.
